# Molecular target: SNX29
# Assay: pooled miR-30 sensor sort-seq; sequence = guide strand
# Conditions: shRNA
# Also: reference of the scale not given here.
row,Sequence,sensor-assay potency score (higher = more potent)
1,AACTTCTCCATCAACACTCCAA,0.0779
2,TACTTGTTTTGTAACTTGTGGT,0.289
3,TTGACCTTCTCTTTTCAGCATC,-0.863
4,TTGGACTTTGAGCACCTCGTTC,-0.779
5,TTTTATCCGGATGTAGACCTGA,0.194
6,TTCTGGAGCTGCTTTCTCCGTT,-0.513
7,TTTCTTTCGTAGGAGCTTGCGA,-0.585
8,TAACTTGTGGTGCAAACTCCTG,-1.57
9,TTCTTCAGCAATTTCTCCCGGC,0.0945
10,TTGAGCACCTCGTTCTCTCTGG,-0.561
11,TTCTTTCGTAGGAGCTTGCGAG,-0.569

# Molecular target: SNX32
# Assay: as above
# Conditions: shRNA
row,Sequence,sensor-assay potency score (higher = more potent)
1,TTGAACAGTGAATTTCACCTTG,0.337
2,TTCGTGCATCGCAACTGTCTTC,-0.785
3,TGAACAGTGAATTTCACCTTGT,0.317
4,TTCTGTAGCTTTTCCCTCGAAG,-0.129
5,TTAGCTGGTTGACTTCCTGTGT,0.0166
6,TTTGAGCTCCAGCTCTGCCAGC,-1.19
7,TGCGTCAGAAATCTCCACCTGT,0.185
8,TTTCGAAAAGAGGAGACCCGGC,-0.633
9,TACTCCAACAGGAAGGTCCTCT,0.509
10,AATTTGAGGAAGCTCGTCCTTA,-0.0375
11,TAAGGAGCTGTCTCCCTGCAGA,-1.06

# Molecular target: SOCS2
# Assay: as above
# Conditions: shRNA
row,Sequence,sensor-assay potency score (higher = more potent)
1,TTTGGCTTCATTAACAGTCATA,-0.491
2,TATCCTTGCACATCTGAACATA,-1.25
3,TATTGTTAGTAGGTAGTCTGAA,0.147
4,TTAGTAGGTAGTCTGAATGCGA,-0.295
5,TAGTAGGTAGTCTGAATGCGAG,-0.794
6,TAATCTTTTAGTCTTGTTGGTA,-0.175
7,TTAACAGTCATACTTCCCCAGT,-1.23
8,TTAAGCTTGGATTTGACACATA,-1
9,TTTTCCGTCTTGGTATTCGATT,-1.45
10,TTCGAAGATTAGTTGGTCCAGC,0.103
11,TTGCACATCTGAACATAGTAGT,0.207
12,TTCTCTTTTACATAGCTGCATT,-0.899

# Molecular target: SOHLH2
# Assay: as above
# Conditions: shRNA
row,Sequence,sensor-assay potency score (higher = more potent)
1,TATGTTTGCAAATAGTTTCTGT,0.299
2,TTTGATATTAGGTCTTTGGGTG,-0.0455
3,TTTGAGGGACATGTTGTCCAGT,-0.779
4,TATCGTGTCTACATGGATCTTC,0.657
5,TTTCTGTACAGTATCAGCCAGG,-0.773
6,TTGATGGAACTCTCACAGCTTC,-0.632
